NTMT1 inh: blocks human N-terminal methyltransferase 1 activity; Q9BV86; Potency, µM (doses to about 114 µM), without a hit: at the top dose activity change, negative = inhibition, most hits filed as inhibitors; NTMT1 MTase-Glo SAH luminescence, purified enzyme; 59,000 tested, 2.5% active;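 further: plate controls were DMSO vehicle for no effect and no enzyme for full effect; nearly all actives have a fitted effect of over 65% in size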
Target sequence (Q9BV86 whole entry, looked up): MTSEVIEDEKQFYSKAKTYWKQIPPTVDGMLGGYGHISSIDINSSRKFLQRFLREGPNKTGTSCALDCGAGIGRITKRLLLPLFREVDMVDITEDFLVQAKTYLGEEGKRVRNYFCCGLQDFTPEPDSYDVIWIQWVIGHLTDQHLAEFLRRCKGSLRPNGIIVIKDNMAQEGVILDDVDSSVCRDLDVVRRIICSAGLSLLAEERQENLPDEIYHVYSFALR
p53null 32C tox: kills p53 null cells at the permissive temperature | H1299-neo p53 null cells, ATP luminescence, 24 h, 32C | Potency, µM (titrated, usually from 46.1 µM), for the others: at the top dose activity change, negative = cytotoxicity, usual class: cytotoxic | 55,000 tested, 0.62% active;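 further: 0% = DMSO only and -100% = full killing by 100 µM tamoxifen; nearly all actives have a fitted effect of over 55% in size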
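We seeded p53-null H1299-neo cells, incubated them overnight at 37C, and added compounds across a range up to 46 uM. After 24 hours at 32C, ATP reagent was applied for 20 min at room temperature and luminescence recorded.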
p53null 39C tox: p53 null cell cytotoxicity, nonpermissive temperature; H1299 p53-null (neo) cells, 39C, ATPlite viability, 24 h; Potency, µM (series often up to 46.1 µM), for inactives: at the highest dose activity, negative = cell killing, hits mostly cytotoxic; 55,000 tested, 0.97% active;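 further: 0% = DMSO only and -100% = full killing by 100 µM tamoxifen; nearly all actives have a fitted effect of over 50% in size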
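ATP-luminescence viability readout (ATPlite, 20 min RT) after 24 hr compound treatment at 39C of H1299-neo or H1299-p53A138V cells; titration up to 46 uM; normalized to DMSO and 100 uM tamoxifen; Hill-fit AC50.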
GALC G270D up: raises human GALC G270D mutant activity in cells. P54803. AID 1159614. Potency, µM (top dose mostly 57.5 µM), most hits filed as activators. 45,000 tested, 0.1% active. 145M-Twi-hGALC-G270D cells (Twitcher mouse brain line with human GALC G270D), HMU-beta-Gal fluorescence, 48 h; further: 0% is about no effect; nearly all actives have a fitted effect of over 65% in size
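Brain-derived Twitcher mouse 145M-Twi cells stably expressing human GALC-G270D or wild-type GALC, treated live, then residual GALC activity read by fluorescence of HMU-b-Gal substrate (0.1 mM final) in citrate-phosphate buffer pH 5.2 with sodium taurocholate. Signal increase indicates enhancement.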
FH mod: Identification of activators of human fumarate hydratase by quantitative high-throughput screening. Fumarate hydratase, mitochondrial (Homo sapiens), P07954. FH coupled MDH/diaphorase resazurin fluorescence, 15 min. Potency, µM (series often up to 79.9 µM), without a hit: at the highest dose activity change, negative = inhibition, most hits filed as inhibitors. 54,000 tested, 0.22% active; further: on the % scale 0 is the no-effect control and ±100 the full control effect; the screen sought activators but most active calls are inhibition curves; nearly all actives have a fitted effect of over 45% in size
Target sequence (P07954 whole entry, looked up): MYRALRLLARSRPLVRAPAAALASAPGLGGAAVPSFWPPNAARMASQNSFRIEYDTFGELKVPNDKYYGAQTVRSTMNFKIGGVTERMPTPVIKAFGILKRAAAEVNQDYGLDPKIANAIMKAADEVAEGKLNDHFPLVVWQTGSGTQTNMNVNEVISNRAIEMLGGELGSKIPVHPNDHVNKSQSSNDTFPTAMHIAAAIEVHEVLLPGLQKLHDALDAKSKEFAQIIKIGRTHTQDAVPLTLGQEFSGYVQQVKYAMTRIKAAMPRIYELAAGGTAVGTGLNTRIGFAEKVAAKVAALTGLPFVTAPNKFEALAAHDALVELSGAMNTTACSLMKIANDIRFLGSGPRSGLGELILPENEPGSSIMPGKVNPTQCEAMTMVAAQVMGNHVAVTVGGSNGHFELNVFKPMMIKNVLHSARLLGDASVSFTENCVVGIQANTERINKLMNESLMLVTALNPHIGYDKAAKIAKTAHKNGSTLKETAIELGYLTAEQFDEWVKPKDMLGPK
Starred values were filed as active, the others as inactive; i = inactive; ? = inconclusive; . = no result shown; ! = repeats disagree; [ ] = dose if it differs, or a comment. The entries come from a sample that favours hits as a whole. The call rests on the fitted dose curve; in most records, active means well fitted curve in the direction sought with a large enough effect; inconclusive means small, poorly fitted or top-dose-only effect, or another doubt; inactive means no such curve, though single readings can be large; an effect the other way counts as inactive or inconclusive. Potency means the concentration at half of the fitted maximal effect.

SMILES | NTMT1 inh | p53null 32C tox | p53null 39C tox | GALC G270D up | FH mod
CC[n+]1c(-c2ccccc2)c2cc(N)ccc2c2ccc(N)cc21 | 28.2µM* | . | . | i | -23.8%[53.3 µM]
CCOc1ccc(CCNC(=O)c2cc3ccncc3n2Cc2cccc(C)c2)cc1OCC | -1.1% | . | . | . | .
Cc1ccc2oc(=O)c(-c3nc4ccc(C)cc4[nH]3)cc2c1 | -2.0% | -29.4% | 20µM* | i | -14.3%
Nc1c(C(=O)Nc2ccc(Cl)cc2)sc2nc3c(cc12)N1CCC3CC1 | ? | -22.9% | -18.8% | 31.6µM* | -3.2%
Nc1ccc(N=Nc2ccccc2)cc1 | 126µM* | . | . | i | ?
C=CC[C@]1(O)CC[C@H]2[C@@H]3CCC4=CC(=O)CCC4=C3C=C[C@@]21C | 22.4µM* | . | . | i | -8.1%[53.3 µM]
C[C@]12CC[C@H](O[C@@H]3O[C@H](CO)[C@@H](O)[C@H](O)[C@H]3O)CC1CC[C@@H]1C2CC[C@]2(C)[C@@H](C3=CC(=O)OC3)CC[C@]12O (stereo not given in full) | -10.3%[29.8 µM] | . | . | . | 1.6%[53.3 µM]
Cc1cccn2c(=O)cc(COc3cccc(NC(=O)COc4ccc(F)cc4)c3)nc12 | ? | 12.6µM* | 12.6µM* | i | -13.3%
Cc1cc(C)cc(OCC(=O)Nc2ccc(-c3nc4ccccc4s3)cc2)c1 | 12.0% | -7.6% | 0.7% | 39.8µM* | 1.1%
CC1=C(O)C(=O)C=C2C1=CC=C1[C@@]2(C)CC[C@@]2(C)[C@@H]3C[C@](C)(C(=O)O)CC[C@]3(C)CC[C@]12C | 15.8µM*! | . | . | . | ?
C[C@]12CC[C@H]3[C@@H](CCC4=CC(=O)CC[C@@H]43)[C@@H]1CC[C@@H]2OC(=O)CCc1ccco1 | 25.1µM* | . | . | i | -4.1%[53.3 µM]
CC(C)[N+](C)(CCC(C(N)=O)(c1ccccc1)c1ccccc1)C(C)C | 39.8µM* | . | . | i | -0.4%[53.3 µM]
CCN(CC)C(=O)[C@@H]1C=C2c3cccc4[nH]cc(c34)C[C@H]2N(C)C1 | 56.2µM* | . | . | i | -10.1%[162 µM]
C/C=C1/CN2CC[C@]34C(=Nc5ccccc53)[C@@H]2C[C@@H]1[C@H]4C(=O)OC | 9.3%[29.8 µM] | . | . | . | 3.6%[53.3 µM]
CCOC(=O)c1ccc(N2C(=O)c3n[nH]c(-c4cccs4)c3C2c2ccc(Cl)cc2Cl)cc1 (stereo not given) | 11.6% | ? | 17.8µM* | i | -20.3%
Cc1cccc(C)c1OP(=O)(OCc1c(-c2ccccc2)no[n+]1[O-])Oc1c(C)cccc1C | 4.9% | . | . | . | .
C=C(C)[C@@H]1CCC(C)=C[C@H]1c1c(O)cc(CCCCC)cc1O | 7.9% | . | . | . | ?
COc1ccc2nc(N3CCN(C(=O)CS(=O)(=O)c4ccc(C)cc4)CC3)sc2c1 | -20.9% | 10µM* | 84.7% | i | -27.1%
NCCCCCNC1(c2ccccc2)CCCCC1 | -4.5%[57.5 µM] | . | . | . | 5.3%
C[C@H]1[C@H](O)[C@@H](C)/C=C/C=C/CC/C=C/C=C/C=C/C=C/[C@H](O[C@@H]2O[C@H](C)[C@@H](O)[C@H](N)[C@@H]2O)C[C@@H]2O[C@](O)(C[C@@H](O)[C@H](O)CC[C@@H](O)C[C@@H](O)C[C@@H](O)CC(=O)O[C@H]1C)C[C@H](O)[C@H]2C(=O)O | -27.9% | . | . | . | .
CCOC(=O)c1ccc(N2C(=O)c3n[nH]c(-c4cccs4)c3C2c2ccc(C(C)(C)C)cc2)cc1 (stereo not given) | 7.8% | 32.8% | ? | i | ?
CCOc1ccc(CCNC(=O)c2cc3ccccc3n2Cc2ccccn2)cc1OCC | 18.9% | . | . | . | .
CC1=C[C@H]2O[C@@H]3[C@H](O)[C@@H](O)[C@](C)([C@@]2(CO)C[C@@H]1O)[C@]31CO1 | 7.4%[57.5 µM] | . | . | . | 8.1%
CC(C)(O)/C=C/C(=O)[C@](C)(O)[C@H]1[C@H](O)C[C@@]2(C)[C@@H]3CC=C4[C@@H](C=C(O)C(=O)C4(C)C)[C@]3(C)C(=O)C[C@]12C | 11.3%[29.8 µM] | . | . | . | 12.9%[13.5 µM]
CC(=O)OC[C@H]1O[C@@H]([S-])[C@H](OC(C)=O)[C@@H](OC(C)=O)[C@@H]1OC(C)=O.CC[PH+](CC)CC.[Au] | 10µM* | . | . | . | .
SMILES | NTMT1 inh | p53null 32C tox | p53null 39C tox | GALC G270D up | FH mod
C[C@]12CC[C@H](OC3OC(CO)C(O)C(O)C3OC3OC(CO)C(O)C(O)C3O)C[C@@H]1CC[C@@H]1C2CC[C@]2(C)[C@@H](C3=CC(=O)OC3)CC[C@]12O (stereo not given in full) | 11.6%[12.6 µM] | . | . | . | -1.2%[20.6 µM]
CC(=O)O[C@@]12CO[C@@H]1C[C@H](O)[C@@]1(C)C(=O)[C@H](O)C3=C(C)[C@@H](O)C[C@@](O)([C@@H](OC(=O)c4ccccc4)[C@H]21)C3(C)C | -2.0% | . | . | . | .
Nc1c(C(=O)Nc2ccc(Cl)c(C(F)(F)F)c2)sc2nc3c(cc12)N1CCC3CC1 | -1.8% | ? | -27.4% | i | -20.1%
O=C(O)COc1ccccc1 | 25.5%[57.5 µM] | . | . | i | -3.2%[53.3 µM]
CC(=O)[O][Hg][c]1ccccc1 | 2.82µM* | . | . | i | -10.6%[53.3 µM]
Cc1cccc(OCC(=O)Nc2cc(-c3ccccc3F)nn2-c2ccccc2)c1 | 0.9% | 5.9% | ? | i | 5.0%
CN(C)[C@@H]1C(=O)C(C(N)=O)=C(O)[C@@]2(O)C(=O)C3=C(O)c4c(O)cccc4[C@@](C)(O)[C@H]3[C@H](O)[C@@H]12 | 79.4µM* | . | . | . | -1.0%[53.3 µM]
O=S(=O)(O)C(F)(F)C(F)(F)C(F)(F)C(F)(F)C(F)(F)C(F)(F)C(F)(F)C(F)(F)F | 22.4µM* | . | . | i | ?
CCN(CC)C(C)C(=O)c1ccccc1 (stereo not given) | 23.1%[57.5 µM] | . | . | i | -1.8%[53.3 µM]
COc1ccc2c3c([nH]c2c1)C(C=C(C)C)N1C(=O)C2CCCN2C(=O)C1C3 (stereo not given) | 2.6%[29.8 µM] | . | . | . | 5.5%[53.3 µM]
c1ccc([C@@H]2C[C@H]2NC2CCNCC2)cc1 | ? | . | . | . | 2.5%
CC[C@H]1C2CC3[C@@H]4N(C)c5ccccc5[C@]45C[C@@H]([C@H]2[C@H]5O)N3[C@H]1O | -10.2%[29.8 µM] | . | . | . | -1.8%[53.3 µM]
C[C@H](N)C(=O)c1ccccc1 | 112µM* | . | . | i | 10.3%[162 µM]
COC(=O)C12C(=O)C(C)(O)C(=O)C1(C)C(C)=CC1C3(C=O)CCC(OC(C)=O)C(C)(C)C3CCC12C (stereo not given) | -0.5%[29.8 µM] | . | . | . | -0.5%[53.3 µM]
c1ccc(CN2CCNCC2)cc1 | 100µM* | . | . | i | 30.9%[162 µM]
c1ccc(N2CCNCC2)cc1 | 24.5%[57.5 µM] | . | . | i | 1.1%[53.3 µM]
C[N+](C)(C)CCOC(=O)C(O)(c1ccccc1)c1ccccc1 | 15.8µM* | . | . | i | 2.8%[53.3 µM]
CC(=O)O[C@@H]1[C@H]2CC[C@H]3[C@@](C)(O)[C@@H]4C[C@H](O)C(C)(C)[C@@]4(O)[C@H](O)C[C@@]13C[C@@]2(C)O | 11.5%[29.8 µM] | . | . | . | -3.3%[53.3 µM]
Nc1cccc2c(N)cccc12 | 35.5µM* | . | . | i | -16.6%
